Screens as filed in PubChem.
NOMO-1 viab – STK33 inhibitor candidate reducing NOMO-1 cell viability. AID 2330. actives 7.5% (n = 37,000). inhibition, % (no concentration beside the values). NOMO-1 AML viability, CellTiter-Glo luminescence, 72 h; in the data active means inhibition above about 80%; inconclusive means no clear call, values can overlap the other calls
Hedgehog inh – blocks Sonic Hedgehog signaling. inhibition, % (concentration not given with the values). actives 2.1% (n = 22,000). Shh-LIGHT2 Gli-luciferase reporter, 30 h;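 active means mean inhibition across valid replicates above about 65%, limit read from the data; inconclusive means mean under the limit, yet half or more replicates past it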;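 further: pathway switched on by Shh-conditioned medium diluted 1 in 25 in low serum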
MITF inhib – blocks MITF activity; TRPM1 promoter luciferase, luminescence, 24 h; inhibition, % (concentration not given with the values); actives 0.28% (n = 37,000); AID 2240; in the data active means inhibition above about 85%; inconclusive means no clear call, values can overlap the other calls; inactive means below about 68%;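 further: human melanocyte line stably carrying TRPM1 promoter luciferase reporter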
Numbers stand for hits. Sampled rows, rich in hits. Any-hit rate of the full collection: about 7.8%.

`CC(Oc1ccc(C(=O)NC2CCCCC2)cc1)C(=O)Nc1ccccc1C(F)(F)F` (stereo unspecified) gave NOMO-1 viab inactive and MITF inhib inactive.
Screening CCN(CC)CCSc1nnc2c3cc(C)ccc3n(C)c2n1 returned NOMO-1 viab inactive and MITF inhib inactive.
`N#CC1=C(N)S[C@H](C(=O)c2ccccc2)[C@H]1c1ccc(Br)c(F)c1` gave NOMO-1 viab inconclusive and MITF inhib inactive.
COc1ccc([N+](=O)[O-])cc1NC(=O)COc1ccc(Br)cc1Cl was read as NOMO-1 viab inactive and MITF inhib inactive.
Screening CCN(CC)C(=S)Oc1ccccc1C(=O)Nc1ccc(Cl)c(Cl)c1 returned NOMO-1 viab inactive, Hedgehog inh inactive and MITF inhib inactive.
Screening C[C@@H]1CN([C@H](C)CO)C(=O)c2cc(NS(=O)(=O)c3ccc(F)cc3)ccc2O[C@@H]1CN(C)Cc1ccc(C(=O)Nc2ccccc2N)cc1 returned NOMO-1 viab 107.6 and MITF inhib inactive.
For C[C@@H]1CCCCO[C@@H](CN(C)Cc2ccccc2)[C@@H](C)CN([C@H](C)CO)C(=O)c2cc(NC(=O)Nc3ccc(C(F)(F)F)cc3)ccc2O1 the results were NOMO-1 viab 115, Hedgehog inh inactive and MITF inhib inactive.
O=C1CC(c2ccccc2)N=C(SCC(=O)Nc2ccc3ccccc3c2)N1 (stereo unspecified) was read as NOMO-1 viab inactive and MITF inhib inactive.
For COc1ccc(-c2c(-c3ccc(OCc4cnn(-c5ccccc5)c4)c(C)c3O)n[nH]c2C)cc1 the results were NOMO-1 viab inactive and MITF inhib inactive.
Screening COc1ccc(CN(C)C[C@@H]2Oc3ccc(NC(=O)Nc4ccccc4)cc3CC(=O)N([C@H](C)CO)C[C@H]2C)cc1 returned NOMO-1 viab inactive, Hedgehog inh inactive and MITF inhib inactive.
Screening C[C@H]1CN([C@@H](C)CO)C(=O)c2cccc(NC(=O)Nc3ccc4c(c3)OCO4)c2O[C@H]1CN(C)Cc1ccc(C(=O)Nc2ccccc2N)cc1 returned NOMO-1 viab 140 and MITF inhib inactive.
Screening C[C@@H]1CCCCO[C@@H](CN(C)Cc2ccccc2)[C@@H](C)CN([C@H](C)CO)C(=O)c2cc(NS(=O)(=O)c3ccccc3)ccc2O1 returned NOMO-1 viab inactive, Hedgehog inh inactive and MITF inhib inactive.
CCc1ccc(C(=O)Oc2ccc(C#N)cc2)cc1 was read as NOMO-1 viab inactive and MITF inhib inactive.
For Cc1cc(C(=O)O)ccc1NC(=O)CNC(=O)C1CCCCC1 the results were NOMO-1 viab inactive and MITF inhib inactive.
Screening Cc1ccccc1NC(=O)CSc1nc2cc3ccccc3cc2[nH]1 returned NOMO-1 viab 115 and MITF inhib inactive.
For COc1ccccc1NC(=O)CSc1nnc(-c2ccc([N+](=O)[O-])cc2)n1-c1ccccc1 the results were NOMO-1 viab inactive and MITF inhib inactive.
For C[C@@H]1CN([C@@H](C)CO)C(=O)c2cc(NC(=O)C3CCCCC3)ccc2O[C@@H]1CN(C)Cc1ccc(C(=O)Nc2ccccc2N)cc1 the results were NOMO-1 viab 109 and MITF inhib inactive.
For COC1CC(O[C@H]2CC[C@]3(C)C4CC[C@@]5(C)C(=O)[C@]4(CC[C@@H]3C2)CC[C@@H]5C2=CC(=O)OC2)OC(C)C1OC1OC(COC2OC(CO)C(O)C(O)C2O)C(O)C(O)C1O (stereo partly specified) the results were NOMO-1 viab 111, Hedgehog inh inactive and MITF inhib inactive.
CC(C)(C)c1ccccc1OCC(=O)Nc1cccc2ccccc12 was read as NOMO-1 viab 92, Hedgehog inh inactive and MITF inhib inactive.
Screening C[C@@H]1CCCCO[C@@H](CN(C)Cc2ccc(C(=O)Nc3ccccc3N)cc2)[C@@H](C)CN([C@H](C)CO)C(=O)c2cc(NC(=O)Nc3ccc(C(F)(F)F)cc3)ccc2O1 returned NOMO-1 viab inconclusive and MITF inhib inactive.
O=C(COc1ccc(S(=O)(=O)N2CCOCC2)cc1)Nc1ccc2c(c1)OCCO2 was read as NOMO-1 viab inactive and MITF inhib inactive.
`Cc1[nH]c2ccccc2c1Sc1ccccc1` gave NOMO-1 viab 140.8, Hedgehog inh 70.6 and MITF inhib inactive.
CCOC(=O)c1cnc2c(OC)cccc2c1NC1CCCCC1 was read as NOMO-1 viab 118.1, Hedgehog inh inconclusive and MITF inhib inactive.
`CC(=O)c1ccc(OC(=O)C(Cc2ccccc2)N2C(=O)C3C4C=CC(C5CC45)C3C2=O)cc1` (stereo unspecified) gave NOMO-1 viab inactive and MITF inhib inactive.
For C[C@@H]1CN([C@H](C)CO)C(=O)c2cccc(NC(=O)c3cnccn3)c2O[C@H]1CN(C)Cc1ccc(C(=O)Nc2ccccc2N)cc1 the results were NOMO-1 viab inconclusive and MITF inhib inactive.
For CCOC(=O)c1c(-c2ccccc2)csc1NC(=O)c1cccc(OC(C)=O)c1 the results were NOMO-1 viab inactive and MITF inhib inactive.
Screening C[C@@H]1CN([C@H](C)CO)C(=O)c2cccc(NC(=O)Nc3ccc(C(F)(F)F)cc3)c2O[C@H]1CN(C)Cc1ccc(Oc2ccccc2)cc1 returned NOMO-1 viab inactive, Hedgehog inh inactive and MITF inhib inactive.
Screening NCCCCCCNS(=O)(=O)c1cccc2ccccc12 returned NOMO-1 viab 84, Hedgehog inh inactive and MITF inhib inactive.
`C[C@H](CO)N1C[C@H](C)[C@H](CN(C)Cc2ccc3c(c2)OCO3)Oc2ccc(NC(=O)CCCCCC(=O)Nc3ccccc3N)cc2CC1=O` gave NOMO-1 viab 132 and MITF inhib inactive.
For C[C@H](CO)N1C[C@H](C)[C@H](CN(C)Cc2ccc(C(F)(F)F)cc2)Oc2ccc(NS(=O)(=O)c3ccccc3)cc2CC1=O the results were NOMO-1 viab inactive, Hedgehog inh inactive and MITF inhib inactive.
For OCCOCCN1CCN(C(c2ccccc2)c2ccc(Cl)cc2)CC1 (stereo unspecified) the results were NOMO-1 viab inactive, Hedgehog inh inactive and MITF inhib inactive.
Screening CSc1ccccc1NC(=O)CN(c1cccc(F)c1)S(C)(=O)=O returned NOMO-1 viab inactive and MITF inhib inactive.
Screening O=C(CSc1nc2ccccc2[nH]1)Nc1cccc2ccccc12 returned NOMO-1 viab inactive and MITF inhib inactive.
For C[C@@H]1CN([C@@H](C)CO)C(=O)c2cc(NC(=O)Nc3ccc(C(F)(F)F)cc3)ccc2O[C@@H]1CN(C)C(=O)Nc1ccc(C(F)(F)F)cc1 the results were NOMO-1 viab 114, Hedgehog inh inactive and MITF inhib inactive.
C[C@@H]1CN([C@@H](C)CO)C(=O)c2cccc(NC(=O)c3nc4ccccc4s3)c2O[C@@H]1CN(C)Cc1ccccc1 was read as NOMO-1 viab 104, Hedgehog inh inactive and MITF inhib inactive.
For C[C@@H]1O[C@@H](O[C@H]2[C@H](O[C@H]3[C@H](O[C@H]4CC[C@@]5(C)C(CC[C@]6(C)C5CC=C5[C@@H]7CC(C)(C)C[C@@H](O)[C@]7(C)CC[C@]56C)[C@@]4(C)CO)O[C@H](C(=O)O)[C@@H](O)[C@@H]3O)OC[C@H](O)[C@@H]2O)[C@H](O)[C@H](O)[C@H]1O (stereo partly specified) the results were NOMO-1 viab inactive, Hedgehog inh inactive and MITF inhib inactive.
`COC(=O)c1cccc(NC(=O)CSc2nnc(-c3cc(OC)cc(OC)c3)o2)c1` gave NOMO-1 viab inactive and MITF inhib inactive.
